The record followed here is ChEMBL document CHEMBL1157539, “Thousands of chemical starting points for antimalarial lead identification” (Nature, 2010).

Assay type in all cases: functional
The test system of assay [1] is Plasmodium falciparum. Put plainly: GSK_TCMDC: Inhibition of Plasmodium falciparum 3D7 in whole red blood cells, using parasite LDH activity as an index of growth. Test compounds present at 2uM.
In assay [2] the test system is Plasmodium falciparum. Put plainly: GSK_TCMDC: Inhibition of Plasmodium falciparum Dd2 in whole red blood cells, using parasite LDH activity as an index of growth. Test compounds present at 2uM.
Assay [3] relates to HepG2. As to the kind of experiment: GSK_TCMDC: Percent inhibition of human HepG2 cell line. Test compounds present at 10uM.

By Inhibition is commonly meant the share of the control response that was lost under treatment. A low value points to a response near the control.

Regarding `CCN(CC)CCN(Cc1ccc(-c2ccc(C(F)(F)F)cc2)cc1)C(=O)Cn1c(CCc2cccc(F)c2F)cc(=O)cc1-c1ccccc1`, the results for the Inhibition in assay [1], in assay [2] and in assay [3] were 94%, 64% and 33%, respectively.
In the same order, the values of `CNC(=O)c1cnc(Nc2ccc(N3CCN(C)CC3)cc2)nc1Nc1cccc(OC(C)C)c1.O=C(O)C(F)(F)F` are 100%, 100% and 16%.
For `COC(=O)C(=O)c1c(-c2ccccc2)c(-c2ccc(OC)c(OC)c2)c2c3cc(OC)c(OC)cc3ccn12` the same measures were 97%, 89% and 2%.
For `Br.CCCN(CCCCCCN(CCC)CCc1ccc(O)c(O)c1)CCc1ccc(O)cc1` the same measures were 90%, 5% and 0%.
For the compound `COc1ccc2nccc([C@@H](O)CN3CCC(NC(=O)/C=C/c4ccc5[nH]c(=O)ccc5c4)CC3)c2c1`, the Inhibition stood at 96% in assay [1], 83% in assay [2] and 2% in assay [3].
In the same order, the values of `CC(C)(C)N1CCC(N(Cc2ccc(-c3ccc(C(F)(F)F)cc3)cc2)C(=O)Cn2c(CCc3cccc(F)c3F)nc(=O)c3cccnc32)CC1.O=C(O)C(O)C(O)C(=O)O` are 100%, 53% and 94%.
Turning to `Clc1ccc(-c2cnc3ccc(NCCc4cccnc4)nn23)cc1`, the Inhibition was 97% in assay [1], 32% in assay [2] and 34% in assay [3].
For the compound `COc1ccc2c(N/N=C/c3ccccc3[N+](=O)[O-])cc(C)nc2c1`, the Inhibition in assay [1] is listed as 100%; in assay [2], 100%; in assay [3] it was 14%.
On to `O=C(NC1CC1)c1ccc(N2CCN(Cc3ccc(Cl)cc3)CC2)nc1.O=C(O)C(F)(F)F`, for which the Inhibition in assay [1] was 84%; in assay [2] it was 81%; in assay [3], 16%.
As for `Cn1cncc1C(=O)Nc1ccc(-c2cccc(-c3nc4cc(C(F)(F)F)ccc4[nH]3)c2)cc1`, the Inhibition is on record as 100% in assay [1], 3% in assay [2] and 34% in assay [3].
Consider `CN(C)/C(=N/C(=N)Nc1ccc(Cl)cc1)NCCCCCCN/C(=N\C(=N)Nc1ccc(Cl)cc1)N(C)C`, for which the Inhibition turned out to be 97% in assay [1], 98% in assay [2] and 11% in assay [3].
For the compound `COc1ccc(CN2CCCC(OC(c3ccc(F)cc3)c3ccc(F)cc3)C2)c(O)c1` (stereo not given), the Inhibition was determined as 100% in assay [1], 99% in assay [2] and 16% in assay [3].
In the same order, the values of `COc1ccc(NC(=O)[C@H](Cc2ccccc2)Nc2cc(C)nc(NCCc3ccc(F)cc3)n2)cc1.O=C(O)C(F)(F)F` are 100%, 82% and 17%.
In the same order, the values of `CCCNCc1ccc(-c2ccc(CN(CCOC)C(=O)c3cccc(C#N)c3)cc2)nc1.O=C(O)C(F)(F)F` are 84%, 14% and 0%.
In the same order, the values of `CC(C)NCc1ccc(-c2ccc(-c3nc4cc(C(F)(F)F)ccc4[nH]3)s2)cc1.O=C(O)C(F)(F)F` are 100%, 94% and 30%.
As for `O=C(Nc1ccc(Br)c(Cl)c1)c1cc([N+](=O)[O-])cc2cn[nH]c12`, the values for the Inhibition in assay [1], in assay [2] and in assay [3] were 99%, 63% and 49%, respectively.
Turning to `Br.CC1(C)NC(N)=NC(=N)N1OCCc1ccccc1`, the Inhibition in assay [1] came to 96%; in assay [2] it was 95%; in assay [3], 70%.
On to `C[C@@H](CC1CCCCC1)OC(=O)N(C)[C@H]1CCN(C#N)C1`, for which the Inhibition in assay [1] came out at 84%; in assay [2], 62%; in assay [3] it was 4%.
For `COc1ccc(NC(=O)N2CCN(CCCCCNC(=O)/C=C/c3ccc(C(F)(F)F)cc3)CC2)cc1Cl` the same measures were 94%, 0% and 25%.
For `Cc1ccc(CCNCC(O)c2cccc(C(F)(F)F)c2)cc1.Cl` (stereo not given) the same measures were 94%, 83% and 0%.
In the case of `O=C(/C=C/c1ccc(Cl)c(Cl)c1)NCCCCCCN1CCCN(C(=O)Nc2ccc(F)c(F)c2)CC1`, the values for the Inhibition in assay [1], in assay [2] and in assay [3] were 89%, 2% and 72%, respectively.
`Cc1cc2nc(-c3ccc(C(=O)NCc4cccc(C(F)(F)F)c4)cc3)[nH]c2cc1C`: the Inhibition amounted to 98% in assay [1], 34% in assay [2] and 4% in assay [3].
As for `Cc1cc(OCCCN2CCCCC2)ccc1NC(=O)COc1ccc(Cl)cc1C(=O)c1cc(Cl)cc(C#N)c1`, the Inhibition in assay [1] is reported as 93%; in assay [2], 16%; in assay [3] it was 28%.
For `CCN(CC)CCCn1c(N)c(-c2nc3ccccc3[nH]2)c2nc(C#N)c(C#N)nc21` the same measures were 100%, 99% and 8%.
In the case of `CCCCN1CCCC[C@H]1[C@@H](O)c1ccnc2ccc(OCC)cc12`, the Inhibition in assay [1] stood at 100%; in assay [2], 88%; in assay [3], 6%.
As to `Cc1ccc(Nc2nc(C)cc(Nc3cccc(NS(C)(=O)=O)c3)n2)cc1`, the values for the Inhibition in assay [1], in assay [2] and in assay [3] were 96%, 8% and 0%, respectively.
For `COc1ccc(CNCc2cccc(-c3cccc(-c4nc5cc(F)ccc5[nH]4)c3)c2)cc1.O=C(O)C(F)(F)F` the same measures were 100%, 55% and 18%.
Take `O=C(NCc1cccc(OC(F)(F)F)c1)c1cnc2c(c1)nc(-c1c[nH]c(-c3ccccc3)n1)n2CCc1c[nH]cn1`: the Inhibition in assay [1] turned out to be 99%; in assay [2], 47%; in assay [3], 0%.
For `O=C(NCCN1CCCC1)c1ccc(-c2ccc(-c3nc4ccccc4[nH]3)s2)cc1` the same measures were 92%, 3% and 22%.
As to `Cc1ccc2c(c1)c(C1CCN(C(=O)c3ccc([N+](=O)[O-])o3)CC1)cn2C`, the Inhibition in assay [1] came out at 97%; in assay [2] it was 76%; in assay [3], 0%.
Consider `OCCc1ccc(Nc2nccc(-c3nnc4ccccn34)n2)cc1`, for which the results for the Inhibition in assay [1], in assay [2] and in assay [3] were 93%, 46% and 63%, respectively.
For `c1ccc(-c2cc(NCCCn3ccnc3)nc(-c3cccnc3)n2)cc1`, the Inhibition in assay [1] is recorded as 84%; in assay [2], 6%; in assay [3], 15%.
`COc1ccc(C(=O)CCC(=O)N(Cc2ccc(-c3ccc(CNCCc4ccc(S(C)(=O)=O)cc4)cn3)cc2)C2CC3CCC2C3)cc1F.O=C(O)C(F)(F)F` (stereo not given): the Inhibition in assay [1] amounted to 97%; in assay [2], 34%; in assay [3], 5%.
For `Cl.c1ccc(-c2cc(NCCCCCCCCNc3cc(-c4ccccc4)nc4ccccc34)c3ccccc3n2)cc1` the same measures were 100%, 72% and 36%.
In the same order, the values of `COC(=O)c1ccc(NC(=O)Nc2ccc(Cn3ncc(N4CCCNCC4)c(Cl)c3=O)cc2)cc1.O=C(O)C(F)(F)F` are 83%, 43% and 0%.
In the same order, the values of `COc1ccc(C2CCC(NCCCCNC(=O)c3ccc(NC(=O)c4ccc(Cl)cc4)cc3)CC2)cc1` (stereo not given) are 99%, 7% and 23%.
As to `COc1cccc(CNCC(C)(C)c2nc(-c3ccc(Cl)c(O)c3)c(-c3ccncc3)[nH]2)c1.Cl`, the values for the Inhibition in assay [1], in assay [2] and in assay [3] were 100%, 98% and 74%, respectively.
For `COc1ccc(-c2nc(NC(=O)CSc3ccc([N+](=O)[O-])cc3)sc2C)cc1` the same measures were 100%, 100% and 0%.
In the same order, the values of `COc1cc2c(cc1S(=O)(=O)c1ccc(COc3ccc(C(F)(F)F)cc3)cc1)CNCC2.Cl` are 100%, 89% and 32%.
In the same order, the values of `Cc1cc(N2CCCC2=O)ccc1-c1ccc(C(=O)N2CCC(Oc3cccc(Cl)c3)CC2)cc1` are 99%, 98% and 34%.
With `Cc1cccc2nc(-c3ccc(-c4ccc(NC(=O)C(C)CN(C)C)cc4)cc3)[nH]c12` (stereo not given), the Inhibition is 99% in assay [1], 99% in assay [2] and 18% in assay [3].
Consider `CN1CCN(c2ccnc3ccc(NC(=O)Nc4ccc(Cl)cc4)cc23)CC1`, for which the Inhibition in assay [1] was determined as 100%; in assay [2] it was 99%; in assay [3], 11%.
For `O=S(=O)(c1ccccc1Cl)N1CCCCC(c2ccc(C(F)(F)F)cc2)=N1` the same measures were 86%, 72% and 22%.
In the same order, the values of `COc1cc(CNCCCNc2nc(=O)c3sccc3[nH]2)c2[nH]cc(Cl)c2c1.CS(=O)(=O)O` are 96%, 0% and 29%.
In the same order, the values of `Cc1nc2nc(N)nc(N)c2c(C)c1Cc1ccccc1I.Cl` are 96%, 0% and 63%.
Turning to `CCCCN1C(=N)NC(c2ccccc2)(c2ccccc2)C1=O`, the Inhibition came to 87% in assay [1], 34% in assay [2] and 19% in assay [3].
For `CN1CCN(Cc2ccc(OCc3cccc(COc4ccc(CN5CCN(C)CC5)cc4I)c3)c(I)c2)CC1.Cl` the same measures were 92%, 69% and 93%.
For `CCCS(=O)(=O)N1CCC(CO)(Cc2ccccc2C(F)(F)F)CC1` the same measures were 97%, 57% and 0%.
Take `CN(C)c1nc2cc(-n3cnc4cc(-c5ccc(Cl)cc5)sc4c3=O)ccc2n1CCCN1CCCC1.O=C(O)C(F)(F)F`: the results for the Inhibition in assay [1], in assay [2] and in assay [3] were 97%, 73% and 99%, respectively.
As for `CC1CCN(CC[C@H]2CCCN2S(=O)(=O)c2cccc(NC(=O)c3cc4ccccc4s3)c2)CC1`, the Inhibition in assay [1] was determined as 97%; in assay [2] it was 41%; in assay [3], 28%.
Consider `COc1ccc(Nc2ccnc3cc4ccccc4cc23)cc1.Cl`, for which the Inhibition in assay [1] was found to be 100%; in assay [2], 73%; in assay [3] it was 32%.
In the same order, the values of `COc1cc(C=Cc2ccc3ccccc3n2)cc(Br)c1OCC(=O)N(C)C` are 99%, 87% and 28%.
For `Cc1noc(-c2ccc3c(c2)CCN(CCC2CCC(NC(=O)/C=C/c4ccc(F)cc4)CC2)CC3)n1.Cl` (stereo not given) the same measures were 91%, 39% and 44%.
For `COc1cccc(NC(=O)Nc2ccc(Nc3nc(C)cc(N(C)C)n3)cc2)c1` the same measures were 100%, 100% and 14%.
Regarding `CN(C)c1ccc(-c2csc(C(=O)NCC3CCN(CCC(C)(C)C)C3)c2)cc1.O=C(O)C(F)(F)F` (stereo not given), the values for the Inhibition in assay [1], in assay [2] and in assay [3] were 87%, 16% and 29%, respectively.
For `N=C(N)Nc1nc(-c2cccc(NC(=O)NCC(c3ccccc3)c3ccccc3)c2)cs1` the same measures were 100%, 87% and 0%.
In the same order, the values of `COc1ccccc1-c1csc(C(=O)NC2CCCCN(Cc3ccc(C(C)(C)C)cc3)C2)c1.O=C(O)C(F)(F)F` (stereo not given) are 99%, 8% and 13%.
As for `COc1ccc2ncc(F)c(CCN3CCC(NCc4cc(C)c5c(c4)OCCO5)CC3)c2n1.Cl`, the values for the Inhibition in assay [1], in assay [2] and in assay [3] were 100%, 67% and 20%, respectively.
In the same order, the values of `COc1cccc(CNC[C@@H](O)[C@H](Cc2ccccc2)NC(=O)c2cc(C(C)C)cc(N3CCCC3=O)c2)c1` are 95%, 61% and 1%.
Take `O=C(N[C@H]1CCN(Cc2ccc(OCCCN3CCCCC3)cc2)C1)c1ccc2ccccc2c1`: the Inhibition in assay [1] is recorded as 97%; in assay [2], 32%; in assay [3] it was 8%.
